Measurements: PubChem BioAssay
The source made the active and inactive calls.

How the values were obtained:
[1] = compounds binding Alexa647 anti-His antibody – biochemical, small-molecule microarray, 635 nm fluorescence, artefact control for SMM control protein annotation, primary screen (AID 1128); conditions: higher = more signal;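 further: score merges feature fluorescence with signal-to-noise for each printed compound spot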
[2] = system: Human papillomavirus type 1a E7 protein (residues 1-88); assay: HPV1a E7 small-molecule binders, primary screen, biochemical, small-molecule microarray, residues 1-88, 635 nm (AID 1129); conditions: small-molecule microarray binding, fluorescence 635 nm; higher = more signal
[3] = target: Focal adhesion kinase 1 (Homo sapiens) (UniProt Q05397); assay: PTK2 protein binding on printed compound slides – biochemical, small-molecule microarray, 635/667 nm fluorescence, BSA, DTT, primary screen (AID 1130); conditions: 635 nm fluorescence, higher = more signal;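 further: composite of spot emission at 667 nm and signal to noise over triplicate slides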
Chain of Focal adhesion kinase 1 (Homo sapiens) (Q05397 whole entry, looked up): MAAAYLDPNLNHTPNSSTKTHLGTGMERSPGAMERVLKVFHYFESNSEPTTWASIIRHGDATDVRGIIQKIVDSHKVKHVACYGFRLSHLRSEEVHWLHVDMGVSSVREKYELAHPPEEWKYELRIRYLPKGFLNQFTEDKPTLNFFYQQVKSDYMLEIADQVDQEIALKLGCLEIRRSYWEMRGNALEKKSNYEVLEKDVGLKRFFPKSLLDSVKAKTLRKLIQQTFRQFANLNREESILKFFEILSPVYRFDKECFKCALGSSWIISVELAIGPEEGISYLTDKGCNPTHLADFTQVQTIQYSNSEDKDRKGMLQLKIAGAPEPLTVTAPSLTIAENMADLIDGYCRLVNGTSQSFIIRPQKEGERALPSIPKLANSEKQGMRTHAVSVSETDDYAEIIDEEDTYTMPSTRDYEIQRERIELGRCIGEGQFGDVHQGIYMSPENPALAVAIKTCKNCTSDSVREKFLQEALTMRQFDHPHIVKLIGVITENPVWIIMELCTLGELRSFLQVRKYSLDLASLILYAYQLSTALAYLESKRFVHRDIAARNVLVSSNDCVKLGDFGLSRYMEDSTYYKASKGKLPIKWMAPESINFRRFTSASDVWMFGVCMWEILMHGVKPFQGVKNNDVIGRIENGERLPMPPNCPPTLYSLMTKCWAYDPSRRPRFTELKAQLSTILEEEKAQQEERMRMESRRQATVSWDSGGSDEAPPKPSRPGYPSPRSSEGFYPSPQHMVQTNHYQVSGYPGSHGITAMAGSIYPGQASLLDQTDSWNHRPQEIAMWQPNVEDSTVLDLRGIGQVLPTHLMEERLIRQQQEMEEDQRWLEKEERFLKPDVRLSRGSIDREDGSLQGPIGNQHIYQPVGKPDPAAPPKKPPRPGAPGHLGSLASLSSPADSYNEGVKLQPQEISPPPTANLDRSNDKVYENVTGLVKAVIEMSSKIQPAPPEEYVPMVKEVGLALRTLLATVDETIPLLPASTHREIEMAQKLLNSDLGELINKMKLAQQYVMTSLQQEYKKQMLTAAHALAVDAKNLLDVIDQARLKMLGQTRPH

[4] = system: Fibrinogen (Alexa647-labelled); assay: Alexa647-fibrinogen binding to printed small molecules – biochemical, small-molecule microarray, 635/667 nm fluorescence, artefact control for SMM control-protein annotation, profiling panel (AID 1131); conditions: fibrinogen-A647 binding fluorescence, higher = more signal;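 further: z-score merges 667 nm fluorescence with per-spot signal-to-noise over triplicate slides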
[5] = target: Follistatin (Homo sapiens) (UniProt P19883); assay: FST protein binding to printed compounds – biochemical, small-molecule microarray, 635/667 nm fluorescence, primary screen (AID 1132); conditions: 635 nm fluorescence, higher = more signal
Chain of Follistatin (Homo sapiens) (P19883 whole entry, looked up): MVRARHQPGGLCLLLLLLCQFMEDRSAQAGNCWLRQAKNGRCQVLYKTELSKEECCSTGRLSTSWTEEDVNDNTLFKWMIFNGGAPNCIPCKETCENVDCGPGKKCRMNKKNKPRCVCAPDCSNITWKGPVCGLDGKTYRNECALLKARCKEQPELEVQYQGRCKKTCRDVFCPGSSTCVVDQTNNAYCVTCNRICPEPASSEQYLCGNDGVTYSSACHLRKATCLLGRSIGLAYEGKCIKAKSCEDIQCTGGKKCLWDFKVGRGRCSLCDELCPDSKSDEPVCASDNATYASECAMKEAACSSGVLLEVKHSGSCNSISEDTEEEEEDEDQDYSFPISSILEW

[6] = target: Fibroblast growth factor 2 (Homo sapiens) (UniProt P09038); assay: basic fibroblast growth factor binding to printed compounds – biochemical, small-molecule microarray, 635/667 nm fluorescence, primary screen (AID 1133); conditions: FGF2, fluorescence 635/667, higher = more signal
Chain of Fibroblast growth factor 2 (Homo sapiens) (P09038 whole entry, looked up): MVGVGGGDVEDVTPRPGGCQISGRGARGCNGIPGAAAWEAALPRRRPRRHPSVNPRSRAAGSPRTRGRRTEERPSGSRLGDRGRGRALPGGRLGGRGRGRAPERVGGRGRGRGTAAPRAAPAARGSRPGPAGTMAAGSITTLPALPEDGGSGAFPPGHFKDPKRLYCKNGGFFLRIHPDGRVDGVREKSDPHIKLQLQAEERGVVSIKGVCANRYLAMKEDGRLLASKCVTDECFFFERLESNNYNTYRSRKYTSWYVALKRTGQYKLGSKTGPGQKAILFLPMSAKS

[7] = JC-1 mitochondrial potential readout, lung cancer cells – cell-based, A549, JC-1 fluorescence, basal, 24 h, 100 nL, profiling panel (AID 1138); conditions: higher = more signal;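 further: A549 lung adenocarcinoma cells under basal conditions with no added stimulus; test concentration not given here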
[8] = system: Lefty1; assay: Lefty1 protein binding to printed compounds – biochemical, small-molecule microarray, 635/667 nm fluorescence, primary screen (AID 1139); conditions: fluorescence 635/667, higher = more signal
[9] = system: wheat germ agglutinin (Triticum aestivum), Alexa647-labelled; assay: Alexa647-WGA lectin binding to printed small molecules – biochemical, small-molecule microarray, 635/667 nm fluorescence, artefact control for SMM control-protein annotation, profiling panel (AID 1140); conditions: WGA-A647 binding, 635 nm fluorescence, higher = more signal;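 further: score merges 667 nm feature emission with signal to noise over triplicate slides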
[10] = target: Luciferin 4-monooxygenase (Photinus pyralis) (UniProt P08659); assay: inhibition of purified Photinus pyralis luciferase – biochemical, luminescence, purified enzyme, 2006 set, primary screen (AID 1141); conditions: purified firefly luciferase, SteadyGlo luminescence, 30 min; higher = more signal, called active from +8 up or from −8 down;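 further: cell-free assay with purified firefly luciferase at 100 ng per well in PBS; test concentration not given here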
Chain of Luciferin 4-monooxygenase (Photinus pyralis) (P08659 whole entry, looked up): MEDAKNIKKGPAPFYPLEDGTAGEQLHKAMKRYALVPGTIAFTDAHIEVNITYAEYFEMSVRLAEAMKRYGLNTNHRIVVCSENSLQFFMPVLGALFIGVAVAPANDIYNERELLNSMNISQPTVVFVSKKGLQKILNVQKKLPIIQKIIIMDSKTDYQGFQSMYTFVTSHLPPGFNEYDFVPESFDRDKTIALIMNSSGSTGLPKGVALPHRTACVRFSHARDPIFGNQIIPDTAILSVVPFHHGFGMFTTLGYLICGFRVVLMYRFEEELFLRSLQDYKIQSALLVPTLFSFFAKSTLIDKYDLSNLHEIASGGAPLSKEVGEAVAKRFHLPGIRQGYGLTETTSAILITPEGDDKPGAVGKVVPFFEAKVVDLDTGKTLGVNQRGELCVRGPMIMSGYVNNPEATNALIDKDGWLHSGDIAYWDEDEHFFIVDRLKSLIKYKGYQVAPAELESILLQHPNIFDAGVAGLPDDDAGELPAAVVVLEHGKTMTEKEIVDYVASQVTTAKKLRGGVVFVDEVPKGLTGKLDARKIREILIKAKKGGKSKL

Compound | composite z-score [1] | composite z-score [2] | composite z-score [3] | composite z-score [4] | composite z-score [5] | composite z-score [6] | z-score [7] | composite z-score [8] | composite z-score [9] | z-score [10]
[N-]=[N+]=Nc1ccccc1C[C@]1(C(=O)N2CCCCC2)N=C(c2ccc(OCCCO)cc2)O[C@H]1c1ccccc1 | 2.69 | 1.2 | 0.307 | 0.934 | 1.26 | 1.38 | -0.0876 | 0.225 | 1.22 | -1.99 (inactive)
COc1ccc(CCNC(=O)[C@@H]2c3ccccc3C(=O)N(C(C)C)[C@H]2c2ccc(CO)cc2)cc1 | -1.32 | -0.878 | -0.736 | -1.3 | -1.27 | -0.934 | 2.71 | -2.21 | -1.74 | -0.897 (inactive)
COc1ccc([Si](C)(C)[C@@H]2[C@@H](CC(=O)N3CCC[C@H]3CO)O[C@]3(C(=O)N(Cc4cccc(N5C(=O)c6cccc7cccc5c67)c4)c4ccccc43)[C@H]2C)cc1 | 1.2 | 1.03 | 0.948 | 0.584 | 1.16 | 1.43 | -0.0137 | 0.839 | 1.21 | -0.0921 (inactive)
COc1ccc(CCNC(=O)[C@@H]2c3ccccc3C(=O)N(Cc3cc(F)cc(C(F)(F)F)c3)[C@H]2c2ccc(CO)cc2)cc1 | 0.634 | 0.544 | 0.137 | 0.227 | 1 | 0.409 | 3.34 | -0.192 | 0.871 | -1.13 (inactive)
C[C@]1(C(=O)NC2CC2)c2ccccc2C(=O)N(Cc2cc(F)cc(C(F)(F)F)c2)[C@H]1c1ccc(CO)cc1 | 1.26 | -0.0534 | -0.695 | -0.331 | 0.719 | -0.785 | -0.057 | 0.0495 | -0.692 | 0.851 (inactive)
OCCCc1cc[n+](Cc2cc3c(cc2Br)OCO3)cc1 | -0.874 | -1.86 | -0.719 | -1.64 | -0.528 | -0.333 | -0.0611 | -0.903 | -0.77 | -0.903 (inactive)
N#Cc1ccc(NN2C(C(O)c3ccc(B(O)O)cc3)C=CC3CN(c4ccccc4)C(=O)C32)cc1 (stereo not given) | 0.48 | -0.633 | -0.508 | 0.529 | -0.0923 | -0.436 | -0.408 | -0.118 | 0.485 | -1.24 (inactive)
COC(=O)[C@@]1(Cc2ccc(F)cc2)[C@H]2c3cc(C(=O)N(C)C)n(Cc4cccc5ccccc45)c3C[C@H]2CN1C(=O)c1ccccc1 | 0.497 | 1.11 | 0.705 | 0.338 | 0.137 | -0.617 | 0.319 | -0.446 | 0.115 | 4.74 (inactive)
CC(C)C[C@@H]1NC(=O)[C@@H]2C[C@H](C(=O)NCCCCCNC(=O)CS)[C@H](c3ccc(O)cc3)N2C1=O | 2.52 | -0.0315 | 0.322 | 0.0178 | 0.815 | 1.24 | -0.976 | 0.627 | 0.263 | 0.448 (inactive)
COC(=O)[C@@]1(Cc2ccc(F)cc2)[C@H]2c3cc(C(=O)N4CCCC4)n(Cc4ccc(C(F)(F)F)nc4)c3C[C@H]2CN1C(=O)c1ccccc1 | 1.2 | 1.19 | 1.16 | 1.01 | 1.38 | -0.71 | 1.3 | -0.13 | 1.06 | 3.14 (inactive)
COC(=O)[C@@]1(Cc2ccc(F)cc2)[C@H]2c3cc(C(=O)N(C)C)n(Cc4ccsc4Br)c3C[C@H]2CN1C(=O)c1ccccc1 | 0.77 | 1.12 | 1.96 | 1.04 | -0.161 | 0.021 | -0.51 | -0.675 | 1.04 | 1.18 (inactive)
O=C1OCCC/C=C\[C@H]2OC34C=CCN(Cc5ccccc5)C(=O)[C@H]3N(CCO)C(=O)[C@@H]4C12 (stereo not given in full) | -0.941 | 0.444 | -0.287 | -0.956 | -0.296 | -0.259 | 1.64 | 0.398 | -0.889 | -1.56 (inactive)
CC(C)(C)OC(=O)CC[C@@]1(C(N)=O)N=C(c2ccc(OCCCO)cc2)O[C@@H]1c1ccccc1CN=[N+]=[N-] | 3.46 | 1.13 | 0.177 | 0.524 | 1.34 | 1.34 | -0.332 | -0.721 | 0.68 | -1.79 (inactive)
CCOC(=O)C[C@H]1[C@H](OC(=O)c2ccccc2-c2ccccc2)[C@@H](NC(=O)CC(C)C)c2cc(OCCCO)ccc2N1C(=O)c1ccccc1 | -0.229 | 0.0447 | -0.0647 | 0.24 | 1.01 | 0.583 | -0.154 | 1.01 | -0.0988 | 0.914 (inactive)
C=CCOC(=O)[C@H]1[C@@H]2C(=O)O[C@@H](c3ccccc3)[C@@H](c3ccccc3)N2[C@@H](c2ccc(OCCOC(=O)[C@H]3C[C@H]4C(=O)NCC(=O)N4[C@H]3c3ccc(O)cc3)cc2)[C@]12C(=O)Nc1ccccc12 | 1.46 | 1.22 | 0.402 | 0.961 | 1.44 | 1.46 | -1.62 | 1.26 | 0.543 | 0.207 (inactive)
CCOC(=O)C=C1C[C@@H](c2cccc([N+](=O)[O-])c2)O[C@@H](c2cccc([N+](=O)[O-])c2)O1 | 1.1 | 1.11 | 0.867 | 0.871 | 0.669 | 0.715 | 3.03 | 0.279 | 0.697 | 1.31 (inactive)
CC(C)c1ccc(NN2C(C(O)C(C)c3ccccc3)C=CC3C(=O)N(c4ccccc4)C(=O)C32)cc1 (stereo not given) | 1.63 | 1.17 | 0.531 | 0.988 | 1.2 | 0.558 | -0.864 | 0.155 | 1.19 | 0.222 (inactive)
CCOC(=O)C[C@H]1[C@H](OC(=O)c2cc3ccccc3oc2=O)[C@@H](NC(=O)c2ccc(-c3ccccc3)cc2)c2cc(OCCCO)ccc2N1C(=O)Cc1ccc(OC)cc1 | 0.396 | 1.19 | 0.414 | 0.522 | 0.679 | 1.41 | -0.424 | 0.907 | 0.266 | 0.853 (inactive)
CCCCCCc1nc(-c2ccc(OC)nc2)c(C)c2c1[Si](C(C)C)(C(C)C)OC2 | 0.975 | -0.461 | 0.0484 | -0.52 | 0.553 | 0.0695 | -0.498 | 0.524 | -0.491 | 0.146 (inactive)
CCCC1(C(=O)OC)C=C2C(=C(C(C)C)C(=O)C2C)CN1 (stereo not given) | 1.76 | -1.58 | -0.222 | -0.727 | -0.927 | -0.434 | 0.905 | -1.1 | -0.116 | 1.88 (inactive)
COc1ccc(NN2C(C(O)c3ccccc3)C=CC3C(=O)N(C4CCCCC4)C(=O)C32)cc1 (stereo not given) | 0.864 | 1.26 | 0.82 | 0.996 | 0.925 | 0.202 | 0.338 | 0.769 | 1.03 | -0.684 (inactive)
